From PubChem BioAssay (Tox21)
Where “and” joins values, the source holds several entries; their conditions need not be identical. Equal entries are not always repeated. Calls of active or inactive are those of the source. Unless noted, calls follow the shape of the dose curve; as a rule, active = well fitted curve in the direction sought with a large enough effect in the repeat runs; inconclusive = weak or mixed curves; inactive = no such curve, though single readings can be large; an effect the other way counts as inactive or inconclusive.

Key:
[1] = qHTS assay for small molecule agonists of the p53 signaling pathway (AID 651631; calls by dose curve; also: nearly all actives have a fitted effect of over 15% in size; also: potency is read from the fitted curve at half-maximal effect)
Summary of the method: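 HCT-116 cells carrying a stable p53 response element–beta-lactamase reporter were plated, rested 5 h at 37 °C, then exposed to compound in DMSO for 16 h at 37 °C; reporter activity was read as FRET substrate fluorescence after 2 h at room temperature.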

[2] = qHTS assay for small molecules that induce genotoxicity in human embryonic kidney cells expressing luciferase-tagged ATAD5 (AID 651632); also: nearly all actives have a fitted effect of over 15% in size
Summary of the method: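 A rise in luciferase signal from ATAD5-tagged HEK293T cells marks genetic stress. Cells were exposed to compounds for 16 hr at 37C, 5% CO2, then luciferase was quantified after a 30 min room-temperature incubation with Amplite.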

[3] = qHTS assay for small molecule agonists of the p53 signaling pathway - cell viability (AID 651633; calls by dose curve; also: series mostly up to about 83 µM; nearly all actives have a fitted effect of over 30% in size)
Summary of the method: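 p53RE-bla cells were treated with compound for 16 hours at 37 C. Cytotoxicity was then measured as CellTiter-Glo luminescence after 30 min at room temperature.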

[4] = qHTS assay for small molecule disruptors of the mitochondrial membrane potential - cell viability (AID 720634; calls by dose curve; also: nearly all actives have a fitted effect of over 20% in size; also: potency is read from the fitted curve at half-maximal effect)
Summary of the method: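 Cytotoxicity was quantified from ATP content by CellTiter-Glo luminescence in the same wells as the MMP dye read-out. HepG2 (2,000 cells/well) were plated overnight and exposed to compounds for 1 hr at 37 C.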

[5] = qHTS assay to test for compound auto fluorescence at 590 nm (red) in HepG2 cells (AID 720674)
Summary of the method: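 Seeding: 2,000 HepG2 cells/well, MEM/10% FBS, overnight 37 C. Dosing: compound vs DMSO. Incubation: 1 hr, 37 C, 5% CO2. Read: fluorescence 540 ex/590 em, Rose Bengal sodium as red reference.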

[6] = qHTS assay to test for compound auto fluorescence at 535 nm (green) in HepG2 cells (AID 720675)
[7] = qHTS assay to test for compound auto fluorescence at 460 nm (blue) in HEK293 cells (AID 720678)
Summary of the method: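 HEK293, 2,000 cells/well, 10% dialyzed FBS; attach 4-5 hr 37C; pin compound or DMSO; o/n 37C/5% CO2; fluorescence 405/460 nm; triamterene-equivalent units.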

[8] = qHTS assay to test for compound auto fluorescence at 535 nm (green) in HEK293 cells (AID 720680)
[9] = qHTS assay to test for compound auto fluorescence at 535 nm (green) in HEK293 cell free culture (AID 720682)
Summary of the method: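 Read-out: 485/535 nm fluorescence intensity, calibrated against fluorescein. Medium only (DMEM + 10% FBS, no cells); test compound or DMSO vehicle added by pintool before plate reading.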

[10] = qHTS assay to test for compound auto fluorescence at 590 nm (red) in HEK293 cell free culture (AID 720683)
Summary of the method: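 Cell-free wells of DMEM with 10% FBS received compound, and intrinsic fluorescence was read at excitation/emission 540/590 nm. Values expressed as equivalence to Rose Bengal sodium.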

[11] = qHTS assay to test for compound auto fluorescence at 590 nm (red) in HepG2 cell free culture (AID 720684)
Summary of the method: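 Auto fluorescence equivalency versus Rose Bengal sodium, red channel Ex/Em 540/590 nm; compounds in cell-free MEM/10% FBS; DMSO vehicle control.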

[12] = qHTS assay to test for compound auto fluorescence at 460 nm (blue) in HepG2 cell free culture (AID 720685)
Summary of the method: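 Cell-free plates of MEM plus 10% FBS received 23 nL compound or DMSO vehicle; blue-channel (405/460 nm) intensity scored against triamterene as reference fluorophore.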

[13] = qHTS assay to test for compound auto fluorescence at 535 nm (green) in HepG2 cell free culture (AID 720686)
[14] = qHTS assay to test for compound auto fluorescence at 460 nm (blue) in HepG2 cells (AID 720687)
Summary of the method: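 HepG2 cells in MEM with 10% FBS, attached overnight at 37 C, were exposed to compound or DMSO for 1 hr at 37 C, 5% CO2. Blue fluorescence was read at 405/460 nm, with triamterene as reference fluorophore.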

[15] = qHTS assay for small molecules that induce genotoxicity in human embryonic kidney cells expressing luciferase-tagged ATAD5 - cell viability (AID 651634; calls by dose curve; also: nearly all actives have a fitted effect of over 25% in size)
Summary of the method: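 Cytotoxicity counter-readout: after 15.5 hr compound treatment at 37C, live-cell protease activity in ATAD5-luciferase HEK293T cells measured by CellTiter-Fluor fluorescence, 30 min development at 37C.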

[16] = qHTS assay for small molecule disruptors of the mitochondrial membrane potential (AID 720635); also: potency is read from the fitted curve at half-maximal effect
Summary of the method: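 HepG2 cells exposed to compound 1 hr at 37C, then Mito-MPS dye 30 min. Ratio read of aggregate (540/590 nm) versus monomer (490/535 nm) fluorescence.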

[17] = qHTS assay to test for compound auto fluorescence at 590 nm (red) in HEK293 cells (AID 720679)
Summary of the method: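 Intensity at 540nm excitation and 590nm emission is reported as Rose Bengal sodium-equivalent autofluorescence. Measurements followed overnight exposure (37C, 5% CO2) of HEK293 cells, 2,000 per well, to 23 nL compound.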

[18] = qHTS assay to test for compound auto fluorescence at 460 nm (blue) in HEK293 cell free culture (AID 720681)
Summary of the method: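 Compounds were added to cell-free DMEM with 10% FBS and fluorescence read directly. The blue channel used 405 nm excitation and 460 nm emission, with triamterene as the reference fluorophore.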

[19] = molecular target: Glucocorticoid receptor (Homo sapiens) (UniProt P04150); assay: qHTS assay to identify small molecule agonists of the glucocorticoid receptor (GR) signaling pathway (AID 720691; active = well fitted activation curve with a large enough effect in the signal ratio in the repeat runs, not every such curve was filed as active; inconclusive = weak or mixed curves, or effect the other way; inactive = no such curve, though single readings can be large or run the other way; the % refers to the signal ratio; also: potency is read from the fitted curve at half-maximal effect)
Summary of the method: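 Agonist-mode qHTS in HeLa cells stably expressing a glucocorticoid-response-element beta-lactamase reporter. Fluorescence intensity read with FRET substrate (2 h, room temperature) after 18 h compound treatment at 37 C.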

[20] = molecular target: Glucocorticoid receptor (Homo sapiens) (UniProt P04150); assay: qHTS assay to identify small molecule antagonists of the glucocorticoid receptor (GR) signaling pathway (AID 720692; active = well fitted inhibition curve with a large enough effect in the signal ratio in the repeat runs, not every such curve was filed as active; inconclusive = weak or mixed curves, or effect the other way; inactive = no such curve, though single readings can be large or run the other way; the % refers to the signal ratio)
Summary of the method: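 Inhibition of dexamethasone-driven (5 nM final) beta-lactamase expression was measured in GRE-reporter HeLa cells over 18 h at 37C. Fluorescence was read after 2 h with the B/G FRET substrate at room temperature.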
% is scaled to controls: 0 for no effect and ±100 for the full control effect.

Chain of Glucocorticoid receptor (Homo sapiens) (P04150 whole entry, looked up): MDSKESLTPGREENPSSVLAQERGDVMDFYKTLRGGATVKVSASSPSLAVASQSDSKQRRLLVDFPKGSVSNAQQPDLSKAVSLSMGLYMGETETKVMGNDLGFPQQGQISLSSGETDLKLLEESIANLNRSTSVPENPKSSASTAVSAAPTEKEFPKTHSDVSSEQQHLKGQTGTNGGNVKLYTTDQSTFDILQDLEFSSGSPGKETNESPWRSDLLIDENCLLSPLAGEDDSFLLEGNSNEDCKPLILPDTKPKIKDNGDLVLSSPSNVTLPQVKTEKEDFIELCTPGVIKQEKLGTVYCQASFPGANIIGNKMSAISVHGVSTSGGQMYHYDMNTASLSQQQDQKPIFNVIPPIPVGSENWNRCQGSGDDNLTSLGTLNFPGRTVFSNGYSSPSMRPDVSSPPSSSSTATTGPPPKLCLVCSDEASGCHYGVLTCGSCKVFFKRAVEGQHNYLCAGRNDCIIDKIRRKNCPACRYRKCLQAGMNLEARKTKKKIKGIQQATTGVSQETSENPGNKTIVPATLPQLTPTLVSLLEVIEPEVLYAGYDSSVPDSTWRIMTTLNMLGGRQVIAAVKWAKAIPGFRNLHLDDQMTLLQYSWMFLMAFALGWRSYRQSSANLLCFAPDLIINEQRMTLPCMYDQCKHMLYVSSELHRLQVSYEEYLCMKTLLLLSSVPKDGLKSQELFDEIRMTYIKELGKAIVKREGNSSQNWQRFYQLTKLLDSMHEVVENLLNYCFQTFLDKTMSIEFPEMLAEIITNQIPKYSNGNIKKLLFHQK

Cc1ccc(N/N=c2\c(=O)cc/c(=N\Nc3ccc(S(=O)(=O)O)cc3)c2=O)c(C)c1
inactive: Potency [1] | Potency [2] | Potency [3] | Potency [4] | Potency [5] | Potency [6] | Potency [7] | Potency [8] | Potency [9] | Potency [10] | Potency [11] | Potency [12] | Potency [13] | Potency [14]

CC[N+](CC)(CC)CCOC(=O)C(C1CCCC1)C1CCCC1
inactive: Potency [2] | Potency [3] | Potency [15] | Potency [4] | Potency [16] | Potency [5] | Potency [6] | Potency [7] | Potency [17] | Potency [8] | Potency [18] | Potency [9] | Potency [10] | Potency [11] | Potency [12] | Potency [13] | Potency [14]

CC1=CCC(=C(C)C)CC1
inactive: Potency [1] | Potency [2] | Potency [3] | Potency [5] | Potency [6] | Potency [7] | Potency [17] | Potency [8] | Potency [18] | Potency [9] | Potency [10] | Potency [11] | Potency [12] | Potency [14]

CCc1cccc(CC)c1NC(=O)CN(CC(=O)O)CC(=O)O
inactive: Potency [2] | Potency [3] | Potency [15] | Potency [4] | Potency [16] | fluorescence, relative to Rose Bengal [5] 0.215% [at 18.6 µM] | fluorescence, % of fluorescein control [6] -0.0501% [at 18.6 µM] | fluorescence, % of triamterene [7] -0.194% [at 18.6 µM] | fluorescence, % of fluorescent control [17] -0.732% [at 18.6 µM] | fluorescence, % of fluorescein [8] 0.0114% [at 18.6 µM] | fluorescence, % of fluorescent control [18] 0.0332% [at 18.6 µM] | activity change [9] 0.0655% [at 18.6 µM, active compounds read high] | fluorescence, % of fluorescent control [10] 0.184% [at 18.6 µM] | fluorescence, % of Rose Bengal [11] -0.249% [at 18.6 µM] | fluorescence, % of fluorescein control [13] 0.0075% [at 18.6 µM] | fluorescence, % of fluorescent control [14] 0.148% [at 18.6 µM] | Potency [19] | Potency [20]

Cc1c2ccccc2c(C)c2c1ccc1ccccc12
inactive: Potency [2] | Potency [5] | Potency [6] | Potency [7] | Potency [17] | Potency [8] | Potency [9] | Potency [10] | Potency [11] | Potency [12] | Potency [14]
active: Potency [1] 30.3 µM and 54.5 µM | Potency [4] 12.1 µM | Potency [16] 5.39 µM and 24.3 µM | Potency [19] 3.85 µM and 54.9 µM [inconclusive]

C=C(CC)C(=O)c1ccc(OCC(=O)O)c(Cl)c1Cl
inactive: Potency [2] | Potency [4] | Potency [5] | Potency [6] | Potency [7] | Potency [8] | Potency [18] | Potency [9] | Potency [10] | Potency [11] | Potency [12] | Potency [19]
active: Potency [1] 11.9 µM and 9.62 µM

O=C(O)c1cc(-c2ccc(F)cc2F)ccc1O
active: Potency [16] 11.4 µM
inactive: Potency [2] | Potency [3] | Potency [15] | Potency [4] | fluorescence, relative to Rose Bengal [5] 0.164% [at 18.6 µM] | fluorescence, % of fluorescein control [6] -0.0913% [at 18.6 µM] | fluorescence, % of triamterene [7] -0.0352% [at 18.6 µM] | fluorescence, % of fluorescent control [17] -0.141% [at 18.6 µM] | fluorescence, % of fluorescein [8] 0.0391% [at 18.6 µM] | fluorescence, % of fluorescent control [18] 0.0528% [at 18.6 µM] | activity change [9] -0.026% [at 18.6 µM, active compounds read high] | fluorescence, % of fluorescent control [10] -0.0186% [at 18.6 µM] | fluorescence, % of Rose Bengal [11] -0.0804% [at 18.6 µM] | fluorescence, % of fluorescent control [12] -0.0315% [at 18.6 µM] | fluorescence, % of fluorescein control [13] -0.0114% [at 18.6 µM] | fluorescence, % of fluorescent control [14] -0.098% [at 18.6 µM] | Potency [19]

O=C1C(c2[nH]c3ccc(S(=O)(=O)O)cc3c2O)=Nc2ccc(S(=O)(=O)O)cc21
inactive: Potency [1] | Potency [3] | Potency [4] | Potency [16] | Potency [5] | Potency [6] | Potency [7] | Potency [17] | Potency [8] | Potency [18] | Potency [9] | Potency [10] | Potency [11] | Potency [12] | Potency [13] | Potency [14]

O=C(O)c1ccc2cc(C(=O)O)ccc2c1
inactive: Potency [2] | Potency [3] | Potency [15] | Potency [4] | Potency [16] | Potency [5] | Potency [6] | Potency [7] | Potency [17] | Potency [8] | Potency [18] | Potency [9] | Potency [10] | Potency [11] | Potency [12] | Potency [13] | Potency [14] | Potency [19] | Potency [20]

Nc1nc(N)nc(-c2cc(Cl)ccc2Cl)n1
inactive: Potency [2] | Potency [3] | Potency [15] | Potency [4] | Potency [16] | Potency [5] | Potency [6] | Potency [7] | Potency [17] | Potency [8] | Potency [18] | Potency [9] | Potency [10] | Potency [11] | Potency [12] | Potency [13] | Potency [14] | Potency [19] | Potency [20]

Cc1c(C)c2c(c(C)c1O)CC[C@@](C)(CCC[C@H](C)CCC[C@H](C)CCCC(C)C)O2
inactive: Potency [2] | Potency [3] | Potency [15] | Potency [4] | Potency [16] | Potency [5] | Potency [6] | Potency [7] | Potency [17] | Potency [8] | Potency [18] | Potency [9] | Potency [10] | Potency [11] | Potency [12] | Potency [13] | Potency [14] | Potency [19]

Cc1ccc(C)cc1
inactive: Potency [2] | Potency [3] | Potency [15] | Potency [4] | Potency [16] | Potency [5] | Potency [6] | Potency [7] | Potency [17] | Potency [8] | Potency [18] | Potency [9] | Potency [10] | Potency [11] | Potency [12] | Potency [13] | Potency [19] | Potency [20]

CC(C)NC[C@@H](O)COc1ccc(CC(N)=O)cc1
inactive: Potency [2] | Potency [3] | Potency [15] | Potency [4] | Potency [16] | Potency [5] | Potency [6] | Potency [7] | Potency [17] | Potency [8] | Potency [18] | Potency [9] | Potency [10] | Potency [11] | Potency [12] | Potency [14]
